The values that follow come from PubChem BioAssay AID2016 (NMMLSC, 2009).

Screen size: about 330,000 compounds; about 1,700 (0.52%) were called active. The list comes from a sample in which actives are over-represented; it also holds similar structures and randomly drawn compounds. Values without a mark were called inactive.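 The calls were made as follows: active = GFP response versus DMSO above a set limit, roughly screen mean plus 3 SD (cut at about 180% in these data); inconclusive = fewer than 70 cells counted for a yeast strain; inactive = the rest.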

The experiment in a line: TOR pathway GLN3 branch reporter MEP2-GFP changes – S. cerevisiae, multiplex flow cytometry, MLPCN library, primary screen (AID 2016).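 Also: median GFP fluorescence of the barcode-gated MEP2-GFP cells per well.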 Conditions: S. cerevisiae MEP2-GFP strain, 3 h, at 10 µM, hits give high values, 100% = DMSO control level. A general note: Flow cytometry measures light scatter and fluorescence of single cells or particles in a stream.
With `CCc1ccc(OCC2c3cc(OC)c(OC)cc3CCN2C(C)=O)cc1` (stereo not drawn), the GFP response vs DMSO was 269% [may fluoresce violet] (active).

As to `O=C(c1ccncc1)N1CCN(S(=O)(=O)c2cc(C(F)(F)F)cc(C(F)(F)F)c2)CC1`, the GFP response vs DMSO was 103%.

`CCOc1ncccc1C(=O)OCC(=O)NC1CC1`: the GFP response vs DMSO is 100%. In the case of `COc1ccc(C(=O)NCCSc2ccccc2C)cc1` it was 99.7%; in that of `COc1ccc(CNC(=O)CCn2cccc2)cc1`, 94.3%; in that of `CN(c1ccccc1)c1ccc(/C=c2\s/c(=C(/C#N)C(=O)C(C)(C)C)n(Cc3ccco3)c2=O)cc1`, 343% (active). In the case of `O=C(NC1Cc2ccccc2C1)c1cc(COc2cccc(C(F)(F)F)c2)on1` it was 104%. In the case of `COc1ccc2c(c1)C(=C(C#N)C#N)C(=O)N2CCc1ccccc1` it was 103%; in that of `COc1ccc(CCNC(=O)CS(=O)(=O)Cc2nc(-c3ccc(C)cc3)oc2C)cc1OC`, 186% (active). Take `O=C(NCC(=O)N1CCN(c2ccccc2F)CC1)c1cccs1`: the GFP response vs DMSO was 111%. In the case of `NC(=O)C1CCN(C(=O)/C(=C/c2ccco2)NC(=O)c2ccccc2)CC1` it was 215% [may fluoresce violet] (active); in that of `O=[N+]([O-])c1ccc(N/N=C/c2ccccc2)cc1`, 102%; in that of `CNS(=O)(=O)c1cccc(C(=O)NC2CCCc3ccccc32)c1` (stereo not drawn), 102%. In the case of `Cn1c(COc2ccc(Cl)cc2)nc2ccccc2c1=O` it was 102%; in that of `O=C(Cn1ncc(N2CCCC2)c(Br)c1=O)c1ccc(Cl)cc1`, 98.2%. Next, `Cc1cccc[n+]1CC(=O)c1ccccc1`: 113%; `CCOCCn1c(-c2ccccc2)nc2ccccc21`: 236% [may fluoresce violet] (active); `O=c1c(-c2ccccc2Cl)c[nH]n1-c1ccccc1`: 99.8%. Turning to `Nc1nnc(SCC(=O)OCc2ccc(Cl)c(Cl)c2)s1`, the GFP response vs DMSO was 95.3%. Next, `CCn1ncc(Br)c1C(=O)Nc1cc(C)ccc1F`: 233% [may fluoresce violet] (active); `O=C(C1Cc2ccccc2CN1C(=O)c1ccco1)N1CCN(c2ccccc2)CC1` (stereo not drawn): 93.4%; `COc1ccc(OC)c(NC(=O)CSc2nc(-c3ccccc3)cc(=O)[nH]2)c1`: 107%. For the molecule `Cc1ccc(-c2csc(N(Cc3ccco3)C(=O)c3cccs3)n2)cc1`, the GFP response vs DMSO is 109%.

With `CCn1c(=S)[nH]c2sc3c(c2c1=O)CCCCC3`, the GFP response vs DMSO is 106%. On to `COc1ccc(Cn2c(C)c(C)c(C#N)c2NC(=O)Nc2ccc(F)cc2)cc1`, for which the GFP response vs DMSO was 99.5%. In the case of `O=C(NCC(F)(F)F)Nc1nnc(C(F)(F)F)s1` it was 90.6%; in that of `COc1ccc(CNC(=O)CN(C(=O)c2csnn2)c2cnc3ccccc3c2)cc1`, 102%; in that of `CCN1CCN(C(=O)N[C@@H](C(=O)N[C@@H]2C(=O)N3C(C(=O)O)=C(CSc4nnnn4C)CS[C@H]23)c2ccc(O)cc2)C(=O)C1=O`, 94.9%. In the case of `Cc1ccc(C(=O)Nc2c(C#N)c(C)c(C)n2Cc2ccccc2)cc1` it was 364% [may fluoresce violet] (active); in that of `CCc1ccccc1NC(=O)CSc1nnc(CCNC(=O)OC(C)(C)C)o1`, 114%; in that of `C=CCc1cccc(/C=N/NC(=O)COc2ccc(-n3cnnn3)cc2)c1O`, 102%. `NCCCCCC(=O)N/N=C/c1ccc2nccnc2c1`: the GFP response vs DMSO is 673% [may fluoresce violet] (active). In the case of `CCN(CC(=O)NC(=O)NCc1ccccc1)Cc1nc2ccccc2c(=O)[nH]1` it was 98.5%; in that of `C=CCC1=C/C(=C\c2c(N)n3nc(CC(=O)N4CCOCC4)sc3nc2=O)C=C(OC)C1=O`, 102%.

Regarding `O=C(Nc1ccccc1Cl)N1CCN(c2ccc3nncn3n2)CC1`, the GFP response vs DMSO was 97.1%. Next, `O=C(CC(n1cncn1)C(Cl)(Cl)Cl)c1ccc([N+](=O)[O-])cc1` (stereo not drawn): 91.9%. Next, `CCC(C)(C)NC(=O)C(c1ccc(O)cc1)N(C(=O)Cn1nnc2ccccc21)c1ccc(NC(C)=O)cc1` (stereo not drawn): 93.5%; `CCSc1sc(CC)cc1C=O`: 210% [may fluoresce violet] (active). In the case of `COc1cc(C(=O)Nn2c(O)c(C3=c4ccccc4=NC3=O)sc2=S)ccc1O`, the GFP response vs DMSO is 96.1%. Next, `CCCS(=O)(=O)Nc1ccc(-c2cn3c(n2)SCC3)cc1`: 255% [may fluoresce violet] (active); `O=C(Nc1ccc(N2CCOCC2)c(Cl)c1)c1ccc(S(=O)(=O)N2CCOCC2)cc1`: 95.7%. In the case of `Oc1ccccc1C1=NN(c2ccccc2)C(c2ccccc2)C1` (stereo not drawn) it was 107%; in that of `CCC(=O)c1cc(F)ccc1OCC(=O)Nc1ccc2c(c1)OCCO2`, 104%. For `COc1cccc(NC(=O)C(Sc2nnnn2C)c2ccccc2)c1` (stereo not drawn), the GFP response vs DMSO was 100%. In the case of `CCCCCCNCCn1cnc2c(N)ncnc21` it was 97.1%; in that of `O=S(=O)(Nc1ncccn1)c1ccc(NS(=O)(=O)c2cccc(Cl)c2Cl)cc1`, 103%.

As to `COc1ccc(-c2nc3ccccc3c(=O)n2CCc2ccc(O)cc2)cc1`, the GFP response vs DMSO is 103%.

Take `CCOC(=O)c1[nH]c(C)c(C(=O)OCC(=O)N2c3ccccc3CC2C)c1C` (stereo not drawn): the GFP response vs DMSO was 105%.
